TEAD-YAP inh – TEAD-YAP interaction inhibition, primary screen, TEAD-YAP interaction inhibitor project, luminescence, HEK-TIYL cells; actives 1.4% (n = 640,000); TEAD-Gal4/YAP UAS-luciferase luminescence; AID 1259422, 2018; inhibition, % at 9.12 µM; in the data active means inhibition above about 32%;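 further: 0% = median of test compound wells and 100% = reference inhibitor wells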
FBW7 act – FBW7 E3 ligase activators, primary screen, biochemical, AlphaScreen, human; normalized activity (activation), % at 26.1 µM; AID 1259310, 2017; actives 0.13% (n = 650,000); F-box/WD repeat-containing protein 7 (Homo sapiens), Q969H0; AlphaScreen FBW7–phospho-cyclin E peptide binding, activator screen; in the data active means normalized activity above about 1.9%;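 further: purified mutant Fbw7 with reduced substrate affinity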
MITF inh – MITF inhibitors, primary screen, biochemical, AlphaScreen, human | actives 0.91% (n = 650,000) | AlphaScreen MITF homodimerization, bead proximity signal | AID 1259374, 2018 | inhibition, % at 2.6 µM; in the data active means inhibition above about 50%;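 further: 0% = vehicle wells with protein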
GPR151 activ – activators of human GPR151, primary screen, cell-based, PathHunter beta-arrestin, luminescence; G-protein coupled receptor 151 (Homo sapiens), Q8TDV0; PathHunter beta-arrestin GPR151 cells; activation, % at 11.2 µM; actives 1% (n = 650,000); in the data active means activation above about 4.9%;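 further: 0% = median of compound wells and 100% = cells with positive control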
Target sequence (Q8TDV0 whole entry, looked up): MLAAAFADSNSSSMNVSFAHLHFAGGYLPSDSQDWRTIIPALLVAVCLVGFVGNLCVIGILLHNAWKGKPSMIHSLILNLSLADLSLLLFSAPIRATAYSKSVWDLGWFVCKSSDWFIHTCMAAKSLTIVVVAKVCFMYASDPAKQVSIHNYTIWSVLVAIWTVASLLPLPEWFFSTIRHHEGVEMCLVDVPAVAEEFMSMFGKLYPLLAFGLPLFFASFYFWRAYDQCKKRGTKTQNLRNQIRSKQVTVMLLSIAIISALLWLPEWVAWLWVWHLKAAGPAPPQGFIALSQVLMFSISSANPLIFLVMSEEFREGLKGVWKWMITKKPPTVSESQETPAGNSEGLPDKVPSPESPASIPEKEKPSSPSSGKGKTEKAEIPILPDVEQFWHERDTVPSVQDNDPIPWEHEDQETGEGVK
GPR151 conf act – GPR151 activators, triplicate retest, confirmation, cell-based, PathHunter beta-arrestin, luminescence; AID 1508609, 2020; GPR151 PathHunter beta-arrestin cells, 90 min; % of EA-reagent control over plate median; shares compounds with GPR151 activ; 6,700 tested, under 10 active; activation, % at 11.2 µM;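 active means mean percent activation across replicates above the confirmation screen cutoff of 4.91%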
GPR119 ag – GPR119 activators in beta-arrestin cells, counter-screen for GPR151 activator project, cell-based, PathHunter beta-arrestin, luminescence, triplicate | shares compounds with GPR151 activ | 90 min; 0 = compound-well median, 100 = enzyme-acceptor control | activation, % at 11.2 µM | actives 0.3% (n = 6,700) | AID 1508611, 2020;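 active means mean percent activation in the counterscreen above 29.09%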;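 further: counterscreen on off-target GPR119 to flag nonselective hits from the GPR151 activator screen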
An asterisk follows results filed as active; ! = a repeat was not active. Rows were chosen to be rich in hits. Some 3.5% of all compounds tested hit in one or more screens of this group.

What do the screens show for `CN(Cc1ccc(OCC(O)CN2CCc3ccccc3C2)cc1)Cc1cccnc1` (stereo unspecified)?
TEAD-YAP inh: 1; FBW7 act: 0; MITF inh: -12; GPR151 activ: 0

Results for CN1CCC(=C2c3ccccc3C=Cc3ccccc32)CC1 ?
TEAD-YAP inh: -11; FBW7 act: 0; MITF inh: -15; GPR151 activ: 5.3*!; GPR151 conf act: 0; GPR119 ag: -6

How did Cc1csc2nc(CCNC(=O)CC3CCCC3)cn12 do in these assays?
TEAD-YAP inh: -10; FBW7 act: 0; MITF inh: -17; GPR151 activ: -1

How did Cc1ccc(-c2csc(N3CCN(CC(=O)Nc4ccc([N+](=O)[O-])cc4)CC3)n2)cc1 do in these assays?
TEAD-YAP inh: -4; FBW7 act: 0; MITF inh: 8; GPR151 activ: 7.0*; GPR151 conf act: 1; GPR119 ag: 9

Results for CC1CCN(C2CCN(Cc3cccc([N+](=O)[O-])c3)CC2)CC1 ?
TEAD-YAP inh: -7; FBW7 act: 0; MITF inh: 18; GPR151 activ: 0

How did Cc1ccc(Nc2nnc(SCC(=O)N3CCCC3)s2)cc1 do in these assays?
TEAD-YAP inh: 2; FBW7 act: 0; MITF inh: -17; GPR151 activ: 5.6*; GPR151 conf act: 0; GPR119 ag: -12

What do the screens show for `CCN=C1SC(CC(=O)Nc2cccc(OC)c2)C(=O)N1CC` (stereo unspecified)?
TEAD-YAP inh: -2; FBW7 act: 1; MITF inh: 24; GPR151 activ: -1

Results for O=C1NC(=Nc2ccccc2)S/C1=C/c1ccccc1 ?
TEAD-YAP inh: -5; FBW7 act: 0; MITF inh: 1; GPR151 activ: 1

How did CCOC(=O)C(C)Sc1nnc(NC(=O)c2c(F)cccc2Cl)s1 (stereo unspecified) do in these assays?
TEAD-YAP inh: 2; FBW7 act: 0; MITF inh: 1; GPR151 activ: 5.0*; GPR151 conf act: 0; GPR119 ag: 4

How did Nc1ncnc(N/N=C/c2cc([N+](=O)[O-])ccc2OC(F)F)c1[N+](=O)[O-] do in these assays?
TEAD-YAP inh: -40; FBW7 act: 0; MITF inh: 4; GPR151 activ: -1

Results for O=C1OC(c2ccc(Cl)cc2)=N/C1=C\c1ccccc1OCc1ccc(Cl)cc1 ?
TEAD-YAP inh: 4; FBW7 act: 0; MITF inh: 15; GPR151 activ: 1

What do the screens show for `N/C(=N\OC(=O)CCCN1C(=O)c2ccccc2C1=O)c1ccccn1`?
TEAD-YAP inh: 1; FBW7 act: 0; MITF inh: 1; GPR151 activ: 5.3*; GPR151 conf act: 2; GPR119 ag: 1

How did O=C(On1c(-c2ccc(F)cc2)nc2ccccc2c1=O)c1ccc(Cl)cc1 do in these assays?
TEAD-YAP inh: -3; FBW7 act: 0; MITF inh: 3; GPR151 activ: 5.1*; GPR151 conf act: 1; GPR119 ag: 13

Results for CCOc1ccccc1Cn1cccc1C=O ?
TEAD-YAP inh: -8; FBW7 act: 0; MITF inh: 3; GPR151 activ: -2

Results for Cc1ccccc1CNC(=O)CN(c1cccc([N+](=O)[O-])c1)S(C)(=O)=O ?
TEAD-YAP inh: 2; FBW7 act: 0; MITF inh: 6; GPR151 activ: 6.4*; GPR151 conf act: 0; GPR119 ag: -13

What do the screens show for `CN1CCc2c(OCc3ccc(Cl)cc3)cccc2C1=O`?
TEAD-YAP inh: 8; FBW7 act: 0; MITF inh: -4; GPR151 activ: 1

What do the screens show for `CCOC(=O)c1ccc(NC(=S)Nc2ccccn2)cc1`?
TEAD-YAP inh: -43; FBW7 act: 0; MITF inh: 16; GPR151 activ: 5.0*!; GPR151 conf act: 1; GPR119 ag: 15

What do the screens show for `COc1ccc(S(=O)(=O)N2CCN(CC(=O)c3ccc(OC)c(OC)c3)CC2)cc1`?
TEAD-YAP inh: -3; FBW7 act: 0; MITF inh: 1; GPR151 activ: 1

Source: PubChem BioAssay (The Scripps Research Institute Molecular Screening Center)
